# WT yeast gro inh = growth inhibition of WT strain, primary screen, mitochondrial fusion inhibitor project, WT and mutant strains, chemical genetic. mitochondrial fusion phenotypic screen. inhibition, % at 10 µM. hit rate 2.1% among 190,000; in the data active = inhibition above about 58%; tested in S. cerevisiae
# L major viab = Leishmania major promastigote growth inhibition, primary screen; Leishmania major promastigotes, resazurin fluorescence viability; inhibition, % at 10 µM; hit rate 9% among 200,000; AID 1063, 2008; in the data active = inhibition above about 50%;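 note: promastigotes grown with compound for 44 hours at 28 °C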
# Ins promoter up = insulin promoter activators in MIN6 cells, imaging, high-content screening, mouse beta cells; z-score at 5 µM; AID 1625, 2009; hit rate 0.3% among 190,000; MIN6 insulin promoter-GFP reporter; stronger effect = higher value;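 active = z-score above 3 at 5 µM with at least 500 cells counted in the well; inconclusive = wells under 500 cells, flagged as cytotoxic or low count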
# INS promoter inh = inhibitors of insulin promoter-driven GFP, primary screen, imaging, TRM-6 cells (human fetal islet line), eGFP reporter, cell count; reporter expression induced with tamoxifen; inhibition, % at 2 µM; hit rate 0.9% among 130,000; AID 1273, 2008;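 active = inhibition above the mean plus 3 SD, with well images judged a real hit on visual review, cut at about 60% in these data, passing the limit was not always enough; inconclusive = inhibition over the cutoff but images rejected on review; inactive = inhibition not above the cutoff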
# Autophagy mod = autophagy modulators in MEF cells, primary screen, imaging, high-content, MEF GFP-LC3; MEF GFP-LC3 puncta imaging; test concentration mostly 10 µM; calls only at 10 µM (by protocol); hit rate 0.98% among 190,000;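 active = percentage of spot-positive cells more than 3 SD above its plate mean, without a fluorescence outlier flag or 80% toxicity; inconclusive = no clear call, values can overlap the other calls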;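 note: spot-positive cell cutoff set from DMSO-treated cells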
# Lmaj promast 1uM = Leishmania major promastigote growth inhibition, confirmation, 1 µM repeat of primary hits | shares compounds with L major viab | L. major promastigote growth, resazurin fluorescence, 48 h | inhibition, % at 1 µM | hit rate 13% among 1,100 | AID 1258, 2008;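 active = inhibition above about 50% in both repeat tests, limit read from the data; inconclusive = one repeat under the set limit, the other over it; inactive = both repeats under the set limit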
# * hit, by the source's call; i = inactive; ? = inconclusive; nt = no result shown; + = active, no number. In the library only some 11% were active in any assay of this set; here they are far more common.
SMILES,WT yeast gro inh,L major viab,Ins promoter up,INS promoter inh,Autophagy mod,Lmaj promast 1uM
CC(C)CC(NC(N)=O)C(=O)NCc1ccccc1Cl (centres undefined),12,-3,1.3,nt,i,nt
CC1=NN(c2ccc(C)cc2)C(=O)/C1=C\c1ccc(Br)s1,3,99*,0.93,14,i,20
CSc1nnc(-c2cc(-c3ccc(C)cc3)nc3ccccc23)o1,1,64*,0.66,-29,i,-9
O=C(CCc1ccccc1)Nc1nnc(-c2ccccn2)o1,1,62*,-0.32,nt,i,34
O=c1cc(-c2ccccc2)nc2c(-c3ccccc3)c(C(F)(F)F)[nH]n12,nt,nt,0.06,nt,nt,nt
COc1ccc2c(c1)C(=O)N(c1ccccc1C)C(=O)C2(C)C,-4,18,-0.57,nt,i,nt
Cc1cccc(-n2cc3c(=O)n(C)c(=O)n(C)c3c2)c1,-6,7,-0.19,-5,i,nt
COc1ccc2cc(Br)ccc2c1CC(=O)NC1CC(C)(C)NC(C)(C)C1,-8,100*,nt,-11,i,-10
COc1ccc(O[C@H]2C=C[C@@H](c3ccccc3)O[C@@H]2CO/N=C(\C)CCN2CCCCc3nc(C)c(C)cc32)cc1,60*,84*,-0.63,-105,+,16
S=C(Nc1ccc(Oc2ccc(NC(=S)NC3CCCCC3)cc2)cc1)NC1CCCCC1,-15,58*,-5.6,0,i,3
Brc1cccc(-c2n[nH]c(-c3ccccc3)n2)c1,47,57*,0.89,39,i,0
Cc1ccc(S(=O)(=O)c2ccc(NN)cc2)cc1,28,97*,-0.14,27,i,-10
CCOC(=O)C1(N(CC)CC)Sc2cc(C)ccc2NC1=O (centres undefined),10,94*,1.1,-18,i,-1
CCOc1ccc(C(=O)NC(=S)Nc2ccc(NC(=O)CC)cc2)cc1[N+](=O)[O-],-1,-1,-0.07,-9,i,nt
Oc1ccc(N=Nc2ccc3c(c2)OCCO3)c(O)c1,nt,nt,-0.18,nt,nt,nt
COc1cccc(C(=O)N(Cc2ccc3c(c2)OCO3)Cc2nc3ccccc3c(=O)[nH]2)c1,-10,82*,0.01,nt,i,-19
Cc1c(NC(=O)c2ccc(N(Cc3ccccc3)S(C)(=O)=O)cc2)c(=O)n(-c2ccccc2)n1C,-1,-4,0.21,nt,i,nt
Brc1cccc(-c2nnc3sc(CNC4CCCC4)cn23)c1,15,85*,-0.18,nt,i,?
Cn1cccc1C1Nc2ccccc2NC2=C1C(=O)CC(C)(C)C2 (centres undefined),-3,91*,-0.94,23,i,-10
Cc1cccc(-n2nnnc2SCC(=O)Nc2cccc(S(N)(=O)=O)c2)c1,nt,nt,0.25,nt,nt,nt
CCCNC(=O)c1ccc2c(c1)C1C3CCC(C3)C1C(c1ccccc1)N2 (centres undefined),62*,81*,0.68,-16,i,3
Cn1cnc([N+](=O)[O-])c1Sc1nc2ccccc2[nH]1,nt,nt,-1.2,nt,nt,nt
COc1ccc(N(CC(=O)Nc2cccc(N(C)S(C)(=O)=O)c2)S(=O)(=O)c2ccccc2)cc1Cl,3,56*,-0.55,nt,i,-6
Cc1cccc(C)c1N=Cc1c(C(F)(F)F)[nH][nH]c1=O,-15,-2,-0.14,nt,i,nt
COCCn1c(SCC(=O)N2CCCc3ccccc32)nc2ccccc2c1=O,10,24,-0.08,36,i,nt
SMILES,WT yeast gro inh,L major viab,Ins promoter up,INS promoter inh,Autophagy mod,Lmaj promast 1uM
Cn1c(=O)oc2cc(S(=O)(=O)NCCC(=O)Nc3ccc4c(c3)OCCO4)ccc21,-8,-7,-0.09,nt,i,nt
COc1ccc2nc(Nc3ccccc3OC)sc2c1,43,12,-0.21,-5,i,nt
O=C(N/N=C/c1ccccc1[N+](=O)[O-])c1ccc2c(c1)OCCO2,nt,nt,-0.41,nt,nt,nt
COc1cccc2c(=O)c(C/C=C(/C)Cl)c(C)[nH]c12,19,100*,-1.1,nt,i,99*
N#CC(C(=O)c1ccccc1)=C1SCCS1,nt,nt,0.03,nt,nt,nt
COC(=O)C1=C(C)N(c2ccccc2)/C(=C/c2ccco2)C1=O,nt,nt,-0.01,nt,nt,nt
O=C(Nc1nc2c(s1)CCCC2)c1nn(Cc2ccccc2)c(=O)c2ccccc12,1,34,-0.44,3,i,nt
CC(=O)c1cccc(S(=O)(=O)NCC2CCCCC2)c1,-10,-5,nt,11,i,nt
